Laboratory results reported in PubChem BioAssay (Tox21).
Values joined by “and” are separate entries in the source; they are usually repeats but may differ in a detail not shown here. Identical values can stand only once. Records with an inconclusive call do not appear. Active and inactive are the calls of the source. Unless noted, the call rests on the fitted dose curve.

Key:
[1] = Nuclear factor erythroid 2-related factor 2/antioxidant responsive element (Nrf2/ARE) small molecule agonists: qHTS cell viability counter screen in human keratinocytes (AID 1919968; active means well fitted curve in the direction sought with a large enough effect in the repeat runs; an effect the other way counts as inactive or inconclusive; further: nearly all actives have a fitted effect of over 55% in size)
Outline: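 Cytotoxicity was multiplexed with the Nrf2/ARE luciferase assay in the same wells. Stably transfected HaCaT keratinocytes were treated with test compounds for 23 h at 37 C. Cell viability was then measured by CellTiter-Fluor fluorescence.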

[2] = Nuclear factor erythroid 2-related factor 2/antioxidant responsive element (Nrf2/ARE) small molecule agonists: luciferase reporter gene qHTS assay in human keratinocytes (AID 1919969); further: nearly all actives have a fitted effect of over 35% in size
[3] = biological target: Gonadotropin-releasing hormone receptor (Homo sapiens) (UniProt P30968); assay: Human gonadotropin-releasing hormone receptor (GnRHR) small molecule agonists, calcium flux assay in GnRHR-HEK293 cells (AID 1920063); further: nearly all actives have a fitted effect of over 35% in size
Chain of Gonadotropin-releasing hormone receptor (Homo sapiens) (P30968 whole entry, looked up): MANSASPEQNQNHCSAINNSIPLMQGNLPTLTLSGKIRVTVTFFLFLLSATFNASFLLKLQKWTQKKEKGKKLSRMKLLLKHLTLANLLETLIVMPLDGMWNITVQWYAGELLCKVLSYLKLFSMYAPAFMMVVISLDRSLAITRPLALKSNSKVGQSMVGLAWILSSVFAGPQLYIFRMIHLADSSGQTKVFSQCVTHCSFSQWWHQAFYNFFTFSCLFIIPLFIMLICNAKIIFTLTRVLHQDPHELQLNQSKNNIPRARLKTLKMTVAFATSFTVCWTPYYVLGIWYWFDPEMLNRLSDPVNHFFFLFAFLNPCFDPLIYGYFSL
Outline: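 Agonist activity was measured as intracellular calcium flux in HEK293 cells engineered to stably express human GnRHR. After dye loading for 1 hour at 37 C, compounds in DMSO were added and fluorescence was followed for 3 minutes.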

[4] = biological target: KiSS-1 receptor (Homo sapiens) (UniProt Q969F8); assay: Human kisspeptin (KISS1R) small molecule agonists, calcium flux assay in KISS1R-HEK293 cells (AID 1920064; active means well fitted curve in the direction sought with a large enough effect in the repeat runs; an effect the other way counts as inactive or inconclusive)
Chain of KiSS-1 receptor (Homo sapiens) (Q969F8 whole entry, looked up): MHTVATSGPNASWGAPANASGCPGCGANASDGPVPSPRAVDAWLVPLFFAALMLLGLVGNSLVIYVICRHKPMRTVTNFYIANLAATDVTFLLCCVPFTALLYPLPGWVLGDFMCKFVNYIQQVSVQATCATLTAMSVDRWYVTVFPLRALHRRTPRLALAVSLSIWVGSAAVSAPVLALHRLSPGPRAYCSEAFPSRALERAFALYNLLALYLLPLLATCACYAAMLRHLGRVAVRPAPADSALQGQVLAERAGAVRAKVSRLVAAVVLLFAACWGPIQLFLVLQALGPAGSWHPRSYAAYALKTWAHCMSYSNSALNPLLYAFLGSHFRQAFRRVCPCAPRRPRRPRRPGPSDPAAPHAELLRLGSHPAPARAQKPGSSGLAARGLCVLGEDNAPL
Outline: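 Agonist activity is monitored as intracellular calcium rise in engineered HEK293 cells carrying human KISS1R. Cells are dye-loaded for 1 h at 37 C before compound addition, and fluorescence is recorded for 3 min.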

[5] = G protein-coupled receptor (GPCR) small molecule agonists, calcium flux assay: HEK293 wild type cell line counter screen (AID 1920065)
Outline: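 Seed cells, incubate 18 h (37 C, 5% CO2); add calcium dye, 1 h at 37 C; pin-transfer compounds, ATP control or DMSO; read fluorescence 480/540 nm each second for 3 min.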

[6] = p53 small molecule agonists, cell-based qHTS assay with human liver microsomes (AID 1963577); further: potency means the concentration at half of the fitted maximal effect;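 on activation: p53 response element beta-lactamase reporter cells with liver microsomes plus NADPH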
Outline: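 Reporter activation was measured by LiveBLAzer fluorescence intensity in p53RE-bla cells, which had been exposed to compounds for 16 h at 37 C alongside 0.5 mg/mL human liver microsomes and 0.5 mg/mL NADPH (final concentrations).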

[7] = p53 small molecule agonists, cell-based qHTS assay with rat liver microsomes (AID 1963578); further: potency means the concentration at half of the fitted maximal effect
Outline: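 Compound in DMSO added to p53RE-bla cells 5 h post-plating; rat microsomes/NADPH 0.5 mg/mL final; 16 h, 37 C; LiveBLAzer 2 h RT.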

[8] = p53 small molecule agonists, cell-based qHTS assay with human liver microsomes: qHTS cell viability counter screen (AID 1963579); further: nearly all actives have a fitted effect of over 45% in size
Outline: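 HLM-supplemented (0.5 mg/mL final) and NADPH-supplemented (0.5 mg/mL final) p53RE-bla cultures, 4,000 cells per well, were dosed with compounds in DMSO for 16 h at 37 C; luminescent ATP detection (CellTiter-Glo, 30 min, room temperature) quantified surviving cells.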

[9] = p53 small molecule agonists, cell-based qHTS assay with rat liver microsomes: qHTS cell viability counter screen (AID 1963580); further: nearly all actives have a fitted effect of over 45% in size
Outline: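 Rat liver microsome (0.5 mg/mL final) and NADPH (0.5 mg/mL final) co-incubation with compounds for 16 h at 37 C on HCT-116 p53RE-bla cells; cytotoxicity taken from intracellular ATP luminescence.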

[10] = biological target: 5-hydroxytryptamine receptor 2A (Homo sapiens) (UniProt P28223); assay: 5-hydroxytryptamine receptor 2A (HTR2A) small molecule agonists, cell-based qHTS assay (AID 1963587); further: nearly all actives have a fitted effect of over 30% in size
Chain of 5-hydroxytryptamine receptor 2A (Homo sapiens) (P28223 whole entry, looked up): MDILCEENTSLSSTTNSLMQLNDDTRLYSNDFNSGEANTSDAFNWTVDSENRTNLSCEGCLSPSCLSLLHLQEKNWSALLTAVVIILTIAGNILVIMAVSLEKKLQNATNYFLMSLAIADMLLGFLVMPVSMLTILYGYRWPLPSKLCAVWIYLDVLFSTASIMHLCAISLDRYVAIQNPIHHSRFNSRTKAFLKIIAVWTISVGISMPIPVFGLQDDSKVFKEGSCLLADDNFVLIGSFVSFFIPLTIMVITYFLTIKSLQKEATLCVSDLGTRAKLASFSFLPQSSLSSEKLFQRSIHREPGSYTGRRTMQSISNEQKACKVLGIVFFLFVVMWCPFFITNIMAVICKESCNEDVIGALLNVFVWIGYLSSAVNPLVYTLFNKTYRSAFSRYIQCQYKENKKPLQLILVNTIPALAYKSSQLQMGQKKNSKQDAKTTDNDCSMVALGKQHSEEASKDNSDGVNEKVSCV
Outline: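 Kinetic calcium-flux fluorescence (2 min, 1 sec intervals) after compound addition in agonist mode. HTR2A-CHO cells were cultured 18 h, then dye-loaded 1 h at 37 C.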

[11] = biological target: Muscarinic acetylcholine receptor M1 (Homo sapiens) (UniProt P11229); assay: Cholinergic receptor muscarinic 1 (CHRM1) small molecule antagonists, cell-based qHTS assay (AID 1963588); further: nearly all actives have a fitted effect of over 40% in size
Chain of Muscarinic acetylcholine receptor M1 (Homo sapiens) (P11229 whole entry, looked up): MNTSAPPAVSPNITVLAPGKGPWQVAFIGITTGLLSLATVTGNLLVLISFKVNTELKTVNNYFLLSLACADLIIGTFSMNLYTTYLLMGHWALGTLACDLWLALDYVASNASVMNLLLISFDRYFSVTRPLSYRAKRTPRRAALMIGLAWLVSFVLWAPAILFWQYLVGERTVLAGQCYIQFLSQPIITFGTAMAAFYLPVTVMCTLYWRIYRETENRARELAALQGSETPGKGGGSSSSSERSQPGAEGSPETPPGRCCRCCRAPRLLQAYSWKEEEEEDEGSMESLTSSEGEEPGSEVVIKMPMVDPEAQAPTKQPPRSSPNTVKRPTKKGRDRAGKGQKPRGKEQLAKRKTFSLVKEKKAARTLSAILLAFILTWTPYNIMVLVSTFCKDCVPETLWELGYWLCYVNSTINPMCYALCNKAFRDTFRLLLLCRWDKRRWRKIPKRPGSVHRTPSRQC
Outline: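 Compounds were tested at 15 concentrations in three independent runs. Dye-loaded CHRM1-CHO cells were exposed 5 min at room temperature before stimulation by acetylcholine added at 50nM. Intracellular calcium was read kinetically on FDSS for 3 min.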

[12] = biological target: Muscarinic acetylcholine receptor M1 (Homo sapiens) (UniProt P11229); assay: Cholinergic receptor muscarinic 1 (CHRM1) small molecule agonists, cell-based qHTS assay (AID 1963589); further: nearly all actives have a fitted effect of over 35% in size
Outline: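 Cells were plated and incubated 18 h at 37 C/5% CO2, loaded with calcium dye for 1 h at 37 C, then treated with compounds in DMSO. Fluorescence was recorded kinetically at 1 sec intervals.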

[13] = cAMP Responsive Elements (CRE) small molecule antagonists, cell-based qHTS assay (AID 1963591; active means well fitted inhibition curve with a large enough effect in the signal ratio in the repeat runs, not every such curve was filed as active; the % refers to the signal ratio)
Outline: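 Cells (CRE-bla HEK 293T, DMEM with 10% dialyzed FBS and 25 mM HEPES) are seeded and incubated 18 h. Compounds are added with NKH477 agonist at 0.25 uM final for 3 h, then FRET substrate for 2 h.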

[14] = biological target: Beta-2 adrenergic receptor (Homo sapiens) (UniProt P07550); assay: Adrenergic beta2 receptor (ADRB2) small molecule antagonists, cell-based qHTS assay (AID 1963592); further: series mostly up to about 92 µM; nearly all actives have a fitted effect of over 50% in size
Chain of Beta-2 adrenergic receptor (Homo sapiens) (P07550 whole entry, looked up): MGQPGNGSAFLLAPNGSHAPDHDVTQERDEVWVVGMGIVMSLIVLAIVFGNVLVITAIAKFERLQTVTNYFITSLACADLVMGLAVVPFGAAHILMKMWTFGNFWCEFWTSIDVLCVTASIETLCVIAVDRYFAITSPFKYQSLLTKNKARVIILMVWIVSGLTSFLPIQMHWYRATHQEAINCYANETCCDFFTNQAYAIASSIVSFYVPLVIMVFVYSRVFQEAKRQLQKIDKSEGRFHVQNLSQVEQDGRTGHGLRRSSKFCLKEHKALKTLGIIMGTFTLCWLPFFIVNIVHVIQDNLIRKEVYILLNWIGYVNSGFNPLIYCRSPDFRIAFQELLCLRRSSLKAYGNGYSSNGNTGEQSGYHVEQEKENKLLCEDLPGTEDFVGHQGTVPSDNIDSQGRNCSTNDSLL
Outline: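 Assay format: CHO-ADRB2 cells, 18-20hr seeding at 37C/5% CO2, then compound plus 1nM isoproterenol agonist mix for 0.5hr RT. Homogeneous time-resolved fluorescence cAMP detection after 1hr, expressed as 665/615 nm ratio.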

[15] = biological target: Beta-2 adrenergic receptor (Homo sapiens) (UniProt P07550); assay: Adrenergic beta2 receptor (ADRB2) small molecule agonists, cell-based qHTS assay (AID 1963593);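 further: CHO cells stably overexpressing human ADRB2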
Outline: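 CHO cells stably over-expressing ADRB2 were plated overnight at 37C, then dosed with compounds plus a stimulation mix containing 100uM IBMX and 25uM Ro-20-1724 for 0.5hr at room temperature. cAMP was measured by HTRF competition, 1hr.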

[16] = biological target: D(2) dopamine receptor (Homo sapiens) (UniProt P14416); assay: Dopamine D2 receptor (DRD2) small molecule agonists, cell-based qHTS assay (AID 1963594); further: nearly all actives have a fitted effect of over 35% in size
Chain of D(2) dopamine receptor (Homo sapiens) (P14416 whole entry, looked up): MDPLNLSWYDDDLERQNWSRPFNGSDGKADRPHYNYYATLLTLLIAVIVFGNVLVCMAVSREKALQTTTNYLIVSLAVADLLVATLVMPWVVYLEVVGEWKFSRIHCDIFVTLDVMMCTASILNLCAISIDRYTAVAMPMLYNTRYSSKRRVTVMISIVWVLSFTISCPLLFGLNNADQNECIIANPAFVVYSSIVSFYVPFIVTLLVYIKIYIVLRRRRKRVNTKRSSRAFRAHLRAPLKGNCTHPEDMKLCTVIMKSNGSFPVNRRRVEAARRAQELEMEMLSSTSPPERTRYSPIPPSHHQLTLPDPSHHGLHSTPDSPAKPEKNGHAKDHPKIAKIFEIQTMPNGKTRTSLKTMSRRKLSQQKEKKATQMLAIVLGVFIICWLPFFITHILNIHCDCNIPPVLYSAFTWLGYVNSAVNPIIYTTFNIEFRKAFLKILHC
Outline: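 cAMP accumulation in DRD2-HEK293 cells measured by HTRF after 1 h detection; compounds added 10 min before NKH477 (200nM […]) forskolin-analogue stimulation, 30 min at room temperature, with Ro20-1724 present at 0.1 mM final.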

[17] = biological target: D(2) dopamine receptor (Homo sapiens) (UniProt P14416); assay: Dopamine D2 receptor (DRD2) small molecule antagonists, cell-based qHTS assay (AID 1963595; active means well fitted inhibition curve with a large enough effect in the signal ratio in the repeat runs, with a control signal flat; the % refers to the signal ratio)
Outline: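 DRD2-HEK293; 0.1 mM Ro20-1724; cpd 10 min RT; NKH477 200 nM + quinpirole 12 nM, 30 min RT; HTRF cAMP (cAMP-d2/anti-cAMP cryptate), 665/620 nm ratio after 1 h.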

[18] = p53 small molecule agonists, cell-based qHTS assay (AID 1963582; active means well fitted activation curve with a large enough effect in the signal ratio in the repeat runs, not every such curve was filed as active; the % refers to the signal ratio)
Outline: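 Cells carrying a p53-responsive bla reporter are treated with test compounds for 16 h at 37 C; beta-lactamase activity is then detected with LiveBLAzer B/G FRET substrate after 2 h at room temperature.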

[19] = cAMP Responsive Elements (CRE) small molecule agonists, cell-based qHTS assay (AID 1963590)
Outline: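 Cells carrying a CRE-driven beta-lactamase reporter (HEK 293T) are seeded, incubated overnight (18 h), and treated with test compounds for 3 h at 37 C; reporter activity is then detected with a FRET substrate after 2 h at room temperature.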

[20] = biological target: 5-hydroxytryptamine receptor 2A (Homo sapiens) (UniProt P28223); assay: 5-hydroxytryptamine receptor 2A (HTR2A) small molecule antagonists, cell-based qHTS assay (AID 1963586); further: nearly all actives have a fitted effect of over 45% in size
Outline: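 CHO cells stably expressing human HTR2A were plated for 18 h at 37 C, then loaded with calcium dye for 1 h. Compounds were preincubated 5 min at room temperature before DOI (4 nM solution) was added. Kinetic fluorescence was read for 3 min.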
On the % scale 0 is the no-effect control and ±100 the full control effect.

Cc1ccc(S(=O)(=O)NC(=O)NC2CCCCCCC2)cc1
inactive: Potency [1] | Potency [2] | Potency [3] | Potency [4] | Potency [5] | Potency [6] | Potency [7] | Potency [8] | Potency [9] | Potency [10] | Potency [11] | Potency [12] | Potency [13] | Potency [14] | Potency [15] | Potency [16] | Potency [17]

Nc1nc(N)c2nc(-c3ccccc3)c(N)nc2n1
inactive: Potency [1] | Potency [2] | Potency [3] | Potency [4] | Potency [5] | Potency [8] | Potency [9] | Potency [14] | Potency [15] | Potency [16] | Potency [17]
active: Potency [6] 18.2 µM | Potency [7] 29.2 µM and 17.8 µM

CN(C)c1cc(NC(=O)CNC(C)(C)C)c(O)c2c1C[C@H]1C[C@H]3[C@H](N(C)C)C(=O)C(C(N)=O)=C(O)[C@@]3(O)C(=O)C1=C2O
inactive: Potency [1] | Potency [2] | Potency [3] | Potency [4] | Potency [5] | Potency [6] | Potency [7] | Potency [8] | Potency [9] | Potency [18] | Potency [10] | Potency [11] | Potency [12] | Potency [19] | Potency [13] | Potency [14] | Potency [15] | Potency [16] | Potency [17]

CC(S)C(=O)NCC(=O)O (stereo unspecified)
inactive: Potency [1] | Potency [2] | Potency [3] | Potency [4] | Potency [5] | Potency [6] | Potency [7] | Potency [8] | Potency [9] | Potency [18] | Potency [20] | Potency [11] | Potency [12] | Potency [19] | Potency [13] | Potency [14] | Potency [15] | Potency [16] | Potency [17]

CCn1cc(C(=O)O)c(=O)c2cc3c(cc21)OCO3
inactive: Potency [1] | activity, positive = activation [2] -1.35% [at 19 µM] | Potency [3] | Potency [4] | Potency [5] | Potency [6] | Potency [7] | Potency [8] | Potency [9] | Potency [18] | Potency [20] | Potency [11] | Potency [12] | activity change, negative = inhibition [13] -7.86% [at 18.9 µM] | Potency [14] | Potency [15] | Potency [16] | Potency [17]

O=C(CCN1CCN(CCO)CC1)N1c2ccccc2Sc2ccc(C(F)(F)F)cc21
inactive: Potency [1] | Potency [2] | Potency [3] | Potency [4] | Potency [5] | Potency [6] | Potency [7] | Potency [8] | Potency [9] | Potency [18] | Potency [20] | Potency [10] | Potency [11] | Potency [12] | Potency [13] | Potency [14] | Potency [15] | Potency [16] | Potency [17]

CC(C)CC(=O)O
inactive: Potency [1] | Potency [2] | Potency [3] | Potency [4] | Potency [5] | Potency [6] | Potency [7] | Potency [8] | Potency [9] | Potency [20] | Potency [10] | Potency [11] | Potency [12] | Potency [19] | Potency [13] | Potency [14] | Potency [16] | Potency [17]

O=C(O)CNC(=O)c1ccc(CO)o1
inactive: Potency [1] | Potency [2] | Potency [3] | Potency [4] | Potency [5] | Potency [6] | Potency [7] | Potency [8] | Potency [18] | Potency [20] | Potency [10] | Potency [11] | Potency [12] | Potency [19] | Potency [13] | Potency [14] | Potency [15] | Potency [16]
